± gives the standard deviation of the averaged measurements.
Assays:
Conditions in all cases: concentration: 10 µM; 24 h
HCC1569 [1] = experiment: cell number relative to DMSO (% of DMSO); higher = more cells (less growth inhibition / toxicity)
Outline: (§1)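 After 24 h at 37 °C with compounds at 10 µM, in triplicate, HCC1569 and TDF cells were fixed with 3.7% formaldehyde. Immunostaining used a rabbit anti-H1.0 antibody and an AlexaFluor 647 secondary, with DAPI, and six fields per well were imaged at ×10. H1.0 nuclear intensity or cell number is presented as percent of the plate control, from the median of replicates, with HCC1569 values smoothed for positional effects.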

TDF [2] = experiment: as above
Outline: as §1

TDF [3] = experiment: H1.0 immunofluorescence intensity relative to DMSO (% of DMSO); higher = stronger H1.0 induction, active = 120 or more
Outline: as §1

HCC1569 [4] = experiment: H1.0 immunofluorescence intensity relative to DMSO (% of DMSO); higher = stronger H1.0 induction, active = 140 or more
Outline: as §1
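For H1.0 immunofluorescence intensity relative to DMSO in this document: TDF is a line of transformed human dermal fibroblasts of mesenchymal origin.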
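For cell number relative to DMSO in this document: TDF denotes transformed human dermal fibroblasts of mesenchymal origin.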

| Structure (SMILES) | cell number (HCC1569 [1]) | cell number (TDF [2]) | H1.0 immunofluorescence intensity (TDF [3]) | H1.0 immunofluorescence intensity (HCC1569 [4]) |
| --- | --- | --- | --- | --- |
| Cc1cc2c(s1)=Nc1ccccc1NC=2N1CCN(C)CC1 [Olanzapine] | 106 | 99.4 | 92.2 (inactive) | 95.6 (inactive) |
| CCN1CCc2nc(N)oc2CC1.Cl.Cl [B-HT 933 dihydrochloride] | 99.5 | 104 | 97 (inactive) | 87.2 (inactive) |
| COc1ccc(CN2CCN(C(c3ccc(F)cc3)c3ccc(F)cc3)CC2)c(OC)c1OC [Lomerizine] | 102 | 98.8 | 92.3 (inactive) | 105 (inactive) |
| CNCCC(Oc1ccc(C(F)(F)F)cc1)c1ccccc1 (stereo unspecified) [Fluoxetine] | 99.3 | 94.1 | 100 (inactive) | 135 (inactive) |
| CC(C)=CCCC(C)(O)C1CCC2(C)C1CCC1C3(C)CCC(=O)C(C)(C)C3CCC12C (stereo unspecified) [Dipterocarpol] | 95.8 | 102 | 97.8 (inactive) | 82.7 (inactive) |
| Cc1cnc(C(=O)NCCc2ccc(S(=O)(=O)NC(=O)NC3CCCCC3)cc2)cn1 [Glipizide] | 106 ± 3.7 | 107 ± 6.9 | 96.6 (inactive) | 103 (inactive) |
| CC(=O)C1CCC2C3CC=C4CC(O)CCC4(C)C3CCC12C (stereo unspecified) [Pregnenolone] | 102 | 102 | 95.7 (inactive) | 112 (inactive) |
| CN(C)C(N)=NCCCC(N)C(=O)O.Cl (stereo unspecified) [N^G,N^G-Dimethylarginine hydrochloride] | 104 | 96.5 | 91.6 (inactive) | 94.5 (inactive) |
| CCCCCCCCCCCCCCCC(=O)NC(COP(=O)(O)O)C(=O)O (stereo unspecified) | 102 | 109 | 92 (inactive) | 98.9 (inactive) |
| Br.CN=c1nc(-c2ccccc2)n(-c2ccccc2)s1 | 97.5 | 107 | 90.9 (inactive) | 111 (inactive) |
| C=C(C)C1CCC2(CO)CCC3(C)C(CCC4C5(C)CCC(O)C(C)(C)C5CCC43C)C12 (stereo unspecified) [Betulin] | 107 | 99.2 | 98.9 (inactive) | 95.6 (inactive) |
| O=C1NC(=O)C(=Cc2ccc3nccnc3c2)S1 [PI 3-Kg Inhibitor] | 103 | 110 | 87.2 (inactive) | 114 (inactive) |
| CN(C)CCOc1ccc(-c2nc(=c3ccc4c(c3)CCC=4N=O)c(=C3C=CNC=C3)[nH]2)cc1 | 88.6 | 49 | 117 (inactive) | 132 (inactive) |
| CN(Cc1cnc2nc(N)nc(N)c2n1)c1ccc(C(=O)NC(CCC(=O)O)C(=O)O)cc1 (stereo unspecified) [Methotrexate] | 81.7 | 86.5 | 92.8 (inactive) | 87 (inactive) |
| CN1CCN2c3ccccc3Cc3ccccc3C2C1.Cl (stereo unspecified) [Mianserin hydrochloride] | 105 | 101 | 95.5 (inactive) | 98.4 (inactive) |
| CC1OC(n2cc(F)c(=O)[nH]c2=O)C(O)C1O (stereo unspecified) [Doxifluridine] | 88.3 | 107 | 98.3 (inactive) | 101 (inactive) |
| NC(N)=Nc1nc(CSCCC(N)=NS(N)(=O)=O)cs1 [Famotidine] | 102 | 102 | 94.4 (inactive) | 89.7 (inactive) |
| O=C(O)CCCC(O)C=CC=CC=CC(O)CC=CCCCCCO (stereo unspecified) [20-Hydroxy-leukotriene B4] | 100 | 101 | 95.2 (inactive) | 108 (inactive) |
| O=C(Nc1cc(C(=O)Nc2ccc(S(=O)(=O)[O-])cc2S(=O)(=O)[O-])cc(C(=O)Nc2ccc(S(=O)(=O)[O-])cc2S(=O)(=O)[O-])c1)Nc1cc(C(=O)Nc2ccc(S(=O)(=O)[O-])cc2S(=O)(=O)[O-])cc(C(=O)Nc2ccc(S(=O)(=O)[O-])cc2S(=O)(=O)[O-])c1.[Na+].[Na+].[Na+].[Na+].[Na+] [NF449 octasodium salt] | 97.4 | 92.8 | 89.6 (inactive) | 108 (inactive) |
| CC[N+](C)(C)Cc1ccccc1Br.Cc1ccc(S(=O)(=O)[O-])cc1 [Bretylium tosylate] | 83.4 | 80.2 | 105 (inactive) | 103 (inactive) |
| CN1C(=O)CC(C(=O)O)C1c1cccnc1 (stereo not drawn) [Trans-4-Cotininecarboxylic acid] | 98.4 | 100 | 93.3 (inactive) | 85.3 (inactive) |
| CCn1cc(C(=O)O)c(=O)c2cc(F)c(N3CCN(C)CC3)cc21.CS(=O)(=O)O.O.O [Pefloxacine mesylate dihydrate] | 103 | 111 | 96.4 (inactive) | 109 (inactive) |
| CC1=C(C(=O)O)N2C(=O)C(NC(=O)C(N)C3=CCC=CC3)C2SC1 (stereo unspecified) [Cephadrine] | 100 | 101 | 96.3 (inactive) | 88 (inactive) |
| CC1(C)CC(=O)C2=C(C1)NC(=S)NC2c1cccc(O)c1 (stereo unspecified) | 70.7 | 9.81 | 152 (active) | 118 (inactive) |
| CN1C2CCC1CC(OC(=O)c1c[nH]c3ccccc13)C2.Cl (stereo unspecified) [3-Tropanyl-indole-3-carboxylate hydrochloride] | 103 | 112 | 93.4 (inactive) | 112 (inactive) |

| Structure (SMILES) | cell number (HCC1569 [1]) | cell number (TDF [2]) | H1.0 immunofluorescence intensity (TDF [3]) | H1.0 immunofluorescence intensity (HCC1569 [4]) |
| --- | --- | --- | --- | --- |
| Nc1nc(Nc2ccc(S(N)(=O)=O)cc2)nn1C(=S)Nc1c(F)cccc1F [Cdk1/2 Inhibitor III] | 51.9 | 14.2 | 133 (active) | 128 (inactive) |
| O=C1C(=Cc2ccc(O)c(O)c2)Oc2cc(O)ccc21 [Sulfuretine] | 98 | 102 | 93.3 (inactive) | 99.9 (inactive) |
| CCCCCC=CCC=CCC1OC1CC=CCCCC(=O)O (stereo unspecified) [8,9-Epoxyeicosatrienoic acid] | 103 | 101 | 97.7 (inactive) | 104 (inactive) |
| CCC=CCC=CCC=CCC=CCC=CCCCCCC(=O)O [Docosapentaenoic acid] | 100.4 ± 0.68 | 97.7 ± 1.7 | 101 (inactive) | 103 (inactive) |
| O=C1C=C(CO)OCC1=O [5-hydroxy-2-(hydroxymethyl)-4H-pyran-4-one] | 105 | 94.6 | 92.9 (inactive) | 92 (inactive) |
| Cn1c2ccccc2c2c3c(c4c5ccccc5n(CCC#N)c4c21)CNC3=O | 94.3 | 30.5 | 90.7 (inactive) | 99.5 (inactive) |
| Cc1ccccc1N1CCN(S(=O)(=O)CC23CCC(CC2NC(=O)C(N)CCS(C)(=O)=O)C3(C)C)CC1.Cl (stereo unspecified) | 101 | 104 | 94.1 (inactive) | 99 (inactive) |
| CCCCCC=CCC(O)C=CC=CC=CC(O)CCCC(=O)O [5(S),12(S)-DIHETE all trans] | 101 | 106 | 93.5 (inactive) | 95 (inactive) |
| COc1ccccc1OCC(O)CN1CCN(CC(=O)Nc2c(C)cccc2C)CC1.Cl.Cl (stereo unspecified) [Ranolazine.2HCl] | 104 | 93.2 | 94.2 (inactive) | 102 (inactive) |
| CC1C(=O)CCC2C1(C)CCC1C2(C)CCC2(C)C3CC(C)(C)CCC3(C)CCC12C (stereo unspecified) [Friedelin] | 99.5 | 102 | 96.1 (inactive) | 87.8 (inactive) |
| CCOC(=O)C1=CC2(CC)CCCN3CCc4c(n1c1ccccc41)C32 (stereo unspecified) [Vinpocetine] | 101 ± 3 | 106 ± 5.3 | 93.2 (inactive) | 98.8 (inactive) |
| CCN(NO)C1=CC(=O)C(=O)C=C1 [ET-3,4-dephostatin] | 79.5 | 97.7 | 94.7 (inactive) | 151 (active) |
| CC(C)COCC(CN(Cc1ccccc1)c1ccccc1)N1CCCC1.Cl (stereo unspecified) [Bepridil.HCl] | 102 | 103 | 93.1 (inactive) | 99.1 (inactive) |
| CCNC(=O)C1OC(n2cnc3c(NCc4ccccc4)ncnc32)C(O)C1O (stereo unspecified) [N6-Benzyl-5'-N-ethylcarboxamidoadenosine] | 77 | 57.3 | 103 (inactive) | 114 (inactive) |
| Cl.NC1(C(=O)O)CC1 [1-Aminocyclopropanecarboxylic acid hydrochloride] | 100 | 102 | 96.5 (inactive) | 100 (inactive) |
| Cc1nc(C)c(C)nc1C [Tetramethylpyrazine] | 106 | 108 | 92.9 (inactive) | 94.2 (inactive) |
| C=CC(=O)c1ccc2ccccc2c1 | 99.7 | 92 | 103 (inactive) | 113 (inactive) |
| NC(=O)c1cccc(-c2cc(Nc3ccc(OC(F)(F)F)cc3)ncn2)c1 [Bcr-abl Inhibitor] | 89.5 | 92.8 | 98.5 (inactive) | 124 (inactive) |
| NC(=O)c1ccc(-c2nc(-c3ccc4c(c3)OCCO4)c(-c3ccccn3)[nH]2)cc1 [Casein Kinase I Inhibitor, D4476] | 92.2 | 97 | 95.4 (inactive) | 127 (inactive) |
| CCCCCC(O)C=CC=CCC=CCC=CCCCC(=O)O (stereo unspecified) | 103 | 100 | 96.7 (inactive) | 99.7 (inactive) |
| Oc1cc(O)c2c(c1)OC(c1ccc(O)c(O)c1)C(O)C2 (single isomer, unassigned; (+)) [(+)-Catechine] | 102 | 105 | 91.8 (inactive) | 88.4 (inactive) |
| CC(C)C(CO)Nc1nc(Nc2cc(N)cc(Cl)c2)c2ncn(C(C)C)c2n1 (stereo unspecified) [Aminopurvalanol A] | 65.5 | 83.4 | 97.4 (inactive) | 145 (active) |
| [Cl-].[Li+] [Lithium Chloride] | 101 | 109 | 92.2 (inactive) | 88 (inactive) |
| O=C(O)[C@@H]1C[C@H](C(=O)O)N1 [cis-Azetidine-2,4-dicarboxylic acid] | 103 | 101 | 105 (inactive) | 109 (inactive) |
